The list shows a part of the results. Unmarked numbers belong to inactive results. Active and inactive are the calls of the source. No stated cut-off is given here; in the data, active means activation above about 21%; inactive means the rest.
Each compound was assayed against Sphingosine 1-phosphate receptor 1 (Homo sapiens) (UniProt P21453) (assay: activation of human S1P1 receptor – cell-based, counter-screen for S1P4 agonist project (AID 1563;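 further: 0% = vehicle wells and 100% = reference agonist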)). Settings: S1P1 agonist cell-based assay, at 4.98 µM, active compounds read high.
Sphingosine 1-phosphate receptor 1 (Homo sapiens), sequence (P21453 whole entry, looked up): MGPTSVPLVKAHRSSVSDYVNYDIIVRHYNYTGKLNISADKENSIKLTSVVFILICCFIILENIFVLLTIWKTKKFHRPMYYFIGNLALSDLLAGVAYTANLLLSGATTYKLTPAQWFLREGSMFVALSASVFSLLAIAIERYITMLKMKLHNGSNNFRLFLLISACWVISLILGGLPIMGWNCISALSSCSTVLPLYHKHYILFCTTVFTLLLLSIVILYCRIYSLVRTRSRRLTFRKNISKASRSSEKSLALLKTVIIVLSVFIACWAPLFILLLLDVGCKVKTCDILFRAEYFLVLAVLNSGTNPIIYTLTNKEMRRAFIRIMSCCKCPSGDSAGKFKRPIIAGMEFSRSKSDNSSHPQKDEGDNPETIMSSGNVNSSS

| SMILES | activation |
| --- | --- |
| COC(=O)CNC(=O)C(CCSC)NC(C)=O (configuration not stated) | -8.17% |
| COc1ccc(N2C(=O)C(Cc3ccccc3)NC2=S)cc1 (configuration not stated) | -2.28% |
| Cc1ccc(NC(=O)Nc2ccccc2)c(Br)c1 | 5.03% |
| O=C(COC(=O)Cc1ccc(F)cc1)Nc1cc(S(=O)(=O)N2CCOCC2)ccc1N1CCCC1 | 5.34% |
| C=CCn1c(SCn2nnc3ccccc3c2=O)nnc1-c1ccc(Cl)cc1 | -1.97% |
| O=C(CSc1ccc(-c2ccc(F)cc2)nn1)Nc1ccc2c(c1)OCCO2 | -2.21% |
| COc1ccc(C2CC(c3cccs3)=NN2c2ccccc2)cc1 (configuration not stated) | 43.8% (active) |
| O=C(CSc1nnc(Nc2ccccc2)s1)Nc1cccnc1Cl | -2.54% |
| CCOc1ccc(-c2nnc(-c3ccco3)o2)cc1 | 2.5% |
| COc1ccc(C2CC(c3cccs3)=NN2c2ccc(F)cc2)cc1OC (configuration not stated) | 16.6% |
| CCC(C)NC(=O)C1c2ccccc2Oc2ccccc21 (configuration not stated) | 0.8% |
| Cc1cc(C)nc(N(C#N)CC(=O)Nc2ccccc2)n1 | 0.75% |
| COc1ccccc1CNC(=O)CNC(=O)c1cn(-c2ccccc2OC)c(=O)c2ccccc12 | -2.71% |
| CC(=O)Nc1ccc(SCC(=O)Nc2ccccc2Oc2ccccc2)cc1 | -3.81% |
| CNC(=O)c1[nH]cnc1C(=O)N[C@@H](CC(C)C)C(=O)OCc1ccccc1 | 11.4% |
| CCCCCNC(=O)c1cccnc1SCC(=O)Nc1ccccc1OC | 1.32% |

| SMILES | activation |
| --- | --- |
| CCn1c(CNC(=O)c2ccc(OC)c(OC)c2)nnc1SCC(=O)Nc1ccccc1 | 0.73% |
| O=C(COC(=O)c1cc([N+](=O)[O-])ccc1NCc1ccccc1)NC1CCCCC1 | -7.16% |
| CC(C)C(c1nnnn1C(C)(C)C)N1CCN(Cc2cccnc2)CC1 (configuration not stated) | -9.51% |
| CC(=O)Nc1ccccc1NC(=O)c1cc(C)cc(C)c1 | -9.63% |
| O=[N+]([O-])c1cccc(Nc2c3ccccc3nc3ccccc23)c1 | 11.6% |
| Cc1cc(C)c(C#N)c(SCC(=O)NN2CC(=O)N(c3ccccc3F)CC2=O)n1 | -4.8% |
| CC(Oc1ccc(Br)cc1Br)C(=O)NC1CCCC1 (configuration not stated) | -6.64% |
| Cc1noc(C)c1COC(=O)COc1ccc(-c2ccccc2)cc1 | 0.9% |
| CCC(=O)/C(=C(/O)c1ccccc1)c1nc2ccccc2[nH]1 | -4.01% |
| CC1CCCC(NC(=O)COC(=O)[C@@H]2CC(O)CN2S(=O)(=O)c2ccc3c(c2)OCCO3)C1C (some centres not stated) | -5.42% |
| Cc1cc(NC(=O)c2cc(-c3cccs3)on2)nn1Cc1ccc(Cl)cc1 | 4.89% |
| N/C(=N\OC(=O)Cc1ccc([N+](=O)[O-])cc1)c1ccccn1 | -7.04% |
| CSc1sc(C(=O)NNC(=O)c2ccc(Cl)cc2)c2c1C=CCC2 | 2.26% |
| O=C(CSc1nncn1-c1cccnc1)N1CCOCC1 | 2.75% |
| COC(=O)[C@@H]1CC[C@H](C)[C@@H](c2ccc(C)cc2)N1C(=O)c1ccc(/C=N/O[C@H](C)c2cn([C@@H]3COC[C@H]3O)nn2)cc1 | -3.45% |
| COc1ccc(-n2c(C)cc(C(=O)CN3C(=O)NC4(CCc5ccccc54)C3=O)c2C)cc1 (configuration not stated) | 1.51% |
